Screening data: PubChem BioAssay, National Center for Advancing Translational Sciences (NCATS)
LDHA inh = qHTS assay for inhibitors of human lactate dehydrogenase. L-lactate dehydrogenase A chain (Homo sapiens), P00338. purified LDHA, NADH/diaphorase-resazurin fluorescence; stronger effect = lower value. activity change, % (values are at about 110 or 230 µM). actives 0.15% (n = 480,000); in the data active = activity change below about -30%; inconclusive = mostly about -25% to -30%
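Human LDH5 (2 nM) was incubated with 0.06 mM NADH and 0.2 mM pyruvate for 5 min at room temperature in Tris pH 7.4. Remaining NADH was coupled through diaphorase/resazurin, and resorufin fluorescence was read at 0 and 20 min.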
Nrf2 block = Nrf2 qHTS screen for inhibitors | A549 ARE-Fluc reporter, luciferase luminescence, 18-24 h | Potency, µM (highest dose often 46 µM), actives largely listed as inhibitors | actives 2.1% (n = 360,000) | AID 504444, 2011; also: nearly all actives have a fitted effect of over 60% in size
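In this cell-based qHTS, ARE-driven firefly luciferase in A549 cells reports Nrf2 activity; the luminescent signal after BugLite lysis is the measured value, with a prior CellTiter-Fluor read for cell health.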
12-LOX inh = Primary qHTS assay for inhibitors of human arachidonate 12S-lipoxygenase (ALOX12): Round 2. purified 12hLO, xylenol orange hydroperoxide absorbance. Potency, µM (series often up to 108 µM), hits mostly inhibitors. actives 1.1% (n = 580,000). AID 1671190, 2021
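Hydroperoxide product was detected by ferrous iron/xylenol orange as the 573 to 405 nm absorbance ratio. Arachidonic acid at 40 uM (final) was turned over for 30 min at room temperature by 150 nM human 12hLO, pH 7.0 Hepes buffer, after 15 min compound preincubation.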
ERG Ets-DNA blk = qHTS for Small Molecule Inhibitors of the ERG Ets/DNA interaction; Potency, µM (doses to about 76.9 µM), hits mostly inhibitors; Transcriptional regulator ERG (Homo sapiens), P11308; actives 0.028% (n = 370,000); fluorescence polarization, His-ERG Ets domain / labelled DNA; AID 624246, 2012; active = well fitted inhibition curve with a large enough effect in the polarisation, with a control signal flat; inconclusive = small, poorly fitted or top-dose-only effect, or effect the other way, or a change in a side signal; inactive = no such curve, though single readings can be large or run the other way; the % refers to the polarisation;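 also: polarization taken with two DNA probes labelled with fluorescein and Texas red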
Target sequence (P11308 whole entry, looked up, the tested form may be a part): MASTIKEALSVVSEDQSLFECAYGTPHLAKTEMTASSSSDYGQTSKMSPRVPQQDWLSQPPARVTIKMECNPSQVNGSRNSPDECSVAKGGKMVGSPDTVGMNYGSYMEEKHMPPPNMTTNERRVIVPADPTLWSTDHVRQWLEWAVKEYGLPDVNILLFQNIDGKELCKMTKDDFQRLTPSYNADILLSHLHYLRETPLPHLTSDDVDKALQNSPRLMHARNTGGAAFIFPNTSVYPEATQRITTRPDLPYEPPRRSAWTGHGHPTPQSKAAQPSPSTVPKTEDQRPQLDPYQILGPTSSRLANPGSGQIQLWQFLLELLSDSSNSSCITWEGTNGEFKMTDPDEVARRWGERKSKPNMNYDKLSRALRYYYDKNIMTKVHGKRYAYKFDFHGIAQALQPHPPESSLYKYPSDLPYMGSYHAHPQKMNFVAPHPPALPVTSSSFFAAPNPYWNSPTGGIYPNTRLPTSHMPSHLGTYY
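His-tagged ERG Ets domain (1 uM in the protein solution; 300mM KCl, 50mM Tris-HCl, 1mM EDTA, 1mM DTT, pH 7.5) received compound, then a probe mix of 5 nM fluorescein-DNA and 100nM Texas-615-DNA. Fluorescence polarization was read for both dyes.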
A549 tox-1 = Nrf2 qHTS screen for inhibitors: counterscreen for cytotoxicity | A549 ARE-Fluc cells, CellTiter-Fluor viability, 18-24 h | AID 504648, 2011 | actives 0.16% (n = 390,000) | Potency, µM (series often up to 46 µM), actives largely listed as inhibitors
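A549 ARE-Fluc cells in 5% FBS OPTI-MEM, 5000 cells/well, rested 2 h then exposed to compounds in concentration-response for 18-24 h at 37 °C. Viability by CellTiter-Fluor fluorescence (Ex 405/Em 525) after 30 min; luciferase luminescence (BugLite, 15 min, RT) read afterwards.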
Nrf2 ARE act = qHTS of Nrf2 Activators. AREc32 ARE-luciferase reporter (MCF7-derived line), luminescence, 24 h. actives 0.31% (n = 410,000). Potency, µM (doses to about 46.1 µM), most hits filed as activators; also: nearly all actives have a fitted effect of over 65% in size
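ARE-driven firefly luciferase activity in AREc32 cells measured after a 24 hr compound exposure at 37 deg C, using Steady-Glo reagent and a 30 min room-temperature hold.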
FLuc counter 3 = Nrf2 qHTS screen for inhibitors: Purified Fluc Biochemical Counterscreen for Hit Validation. shares compounds with Nrf2 block. purified firefly luciferase, luminescence inhibition. Potency, µM (doses to about 57.5 µM), usual class: inhibitors. actives 4% (n = 1,400); also: nearly all actives have a fitted effect of over 65% in size
A549 tox-2 = Nrf2 qHTS screen for inhibitors: A549 ARE-Fluc Cytotoxicity Counterscreen for Hit Validation; shares compounds with Nrf2 block; A549 ARE-Fluc cells, cytotoxicity counterscreen; Potency, µM (top dose mostly 46.1 µM), usual class: inhibitors; actives 2% (n = 1,400); AID 720523, 2013;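 also: cells exposed to compounds for 18 to 24 hours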
Nrf2 ARE inh = Nrf2 qHTS screen for inhibitors: Nrf2 A549 ARE-Fluc Confirmation Assay for Hit Validation; shares compounds with Nrf2 block; A549 ARE-firefly luciferase reporter, luminescence; Potency, µM (doses to about 46.1 µM), hits mostly inhibitors; actives 74% (n = 1,400); also: nearly all actives have a fitted effect of over 65% in size
Each line names hits and unclear results; the compound was inactive in the other large screens (follow-up assays come after a bar, where shown). This is a sample that favours compounds with a hit; in the whole collection about 2.7% have one here. Unless noted, calls follow the shape of the dose curve; as a rule, active = well fitted curve in the direction sought with a large enough effect; inconclusive = small, poorly fitted or top-dose-only effect, or another doubt; inactive = no such curve, though single readings can be large; an effect the other way counts as inactive or inconclusive.

CCS(=O)(=O)NCc1ccc2c(c1)cc(C)n2C	none
Cc1ccc(-n2ncc3c2CCCC3NC(=O)c2ocnc2C)cc1C (configuration not stated)	Nrf2 block 2.3µM | FLuc counter 3 inactive | A549 tox-2 inactive | Nrf2 ARE inh 3.3µM
CC(=NNc1nc2ccccc2o1)c1ncccn1	Nrf2 block 3.3µM, Nrf2 ARE act inconclusive (not shown: ERG Ets-DNA blk) | FLuc counter 3 19µM | A549 tox-2 inconclusive
Cc1cccc(C(=O)N(C)C2CCN(CCc3ccccn3)CC2)c1	none (no result: Nrf2 block, ERG Ets-DNA blk, A549 tox-1, Nrf2 ARE act)
Cc1ccc(C2=C(O)C(=O)N(Cc3ccccc3)C2c2cccc(F)c2)cc1 (configuration not stated)	12-LOX inh inconclusive (no result: Nrf2 block, ERG Ets-DNA blk, A549 tox-1, Nrf2 ARE act)
Cn1nccc1C(=O)NC1CCCc2c1cnn2-c1ccc(C(C)(C)C)cc1 (configuration not stated)	Nrf2 block 0.73µM | FLuc counter 3 inconclusive | A549 tox-2 inactive | Nrf2 ARE inh 0.73µM
Nc1ccc(S(=O)(=O)O)c2cccc(S(=O)(=O)O)c12	12-LOX inh inconclusive (no result: Nrf2 block, ERG Ets-DNA blk, A549 tox-1, Nrf2 ARE act)
C/C(=N\N=C(N)N)C1CCCCCCCCCCC1	12-LOX inh inconclusive (no result: Nrf2 block, ERG Ets-DNA blk, A549 tox-1, Nrf2 ARE act)
CC1CC2(CCCCCC2)Nc2ccc(F)cc21 (configuration not stated)	12-LOX inh inconclusive (no result: Nrf2 block, ERG Ets-DNA blk, A549 tox-1, Nrf2 ARE act)
Cc1cc(Cl)c(S(=O)(=O)N2CCN(c3ccc(F)cc3)CC2)cc1OCC(=O)NC1CCCCC1	Nrf2 block 0.29µM | FLuc counter 3 inactive | A549 tox-2 inactive | Nrf2 ARE inh 0.73µM
COc1ccccc1N1CCN(C(=O)C2CCCN(S(=O)(=O)c3ccc4c(c3)CCCN4C(C)=O)C2)CC1 (configuration not stated)	Nrf2 block 9.2µM, 12-LOX inh inconclusive | FLuc counter 3 inactive | A549 tox-2 inactive | Nrf2 ARE inh 9.2µM
CCCc1ccc(-c2ccc(/C=C/C(=O)O)cc2)nc1	Nrf2 block 0.037µM | FLuc counter 3 0.27µM | A549 tox-2 inactive | Nrf2 ARE inh 0.058µM
Cc1c2ccccc2nc2c(F)c(NCCO)c(F)c(F)c12	none
COc1ccc(CNc2nc3c(c(=O)n(Cc4ccc(Cl)cc4)c(=O)n3C)n2C)cc1	Nrf2 block 9.2µM, 12-LOX inh inconclusive, A549 tox-1 inconclusive | FLuc counter 3 inactive | A549 tox-2 inactive | Nrf2 ARE inh 13µM
CC1(C)CC(N2CCN(c3ccccc3)CC2)=CC(=[N+]2CCCC2)C1	Nrf2 block inconclusive, 12-LOX inh inconclusive (no result: ERG Ets-DNA blk) | FLuc counter 3 inactive | A549 tox-2 inactive | Nrf2 ARE inh 4.6µM
CCOc1cc(/C=C2/NC(=O)NC2=O)cc(Br)c1OCC	12-LOX inh inconclusive (no result: Nrf2 block, ERG Ets-DNA blk, A549 tox-1, Nrf2 ARE act)
O=C(Nc1ccccc1SC1CCCC1)c1ccccn1	none (no result: Nrf2 block, ERG Ets-DNA blk, A549 tox-1, Nrf2 ARE act)
Cc1cc(C)cc(C(=O)Nc2ccc(-c3cn4cccnc4n3)cc2)c1	Nrf2 block 9.2µM | FLuc counter 3 inactive | A549 tox-2 inactive | Nrf2 ARE inh inconclusive
O=C1Cc2c([nH]c3ccc([N+](=O)[O-])cc23)-c2ccccc2N1	Nrf2 block 2.3µM, 12-LOX inh inconclusive, A549 tox-1 inconclusive | FLuc counter 3 inactive | A549 tox-2 inconclusive | Nrf2 ARE inh 2.3µM
Cc1nnsc1C(=O)NC1CCCc2c1cnn2-c1ccc(F)cc1F (configuration not stated)	Nrf2 block 1.2µM | FLuc counter 3 inactive | A549 tox-2 inactive | Nrf2 ARE inh 3.7µM
CN(Cc1ccccc1)C(=O)c1ccc(NC(=O)Cc2ccc(NC(=O)C3CCCN(C(=O)CCc4ccccc4)C3)cc2)cc1 (configuration not stated)	Nrf2 block 2.6µM, 12-LOX inh inconclusive | FLuc counter 3 inactive | A549 tox-2 inactive | Nrf2 ARE inh 1.6µM
NNc1nc2c(F)cccc2s1	12-LOX inh inconclusive (no result: ERG Ets-DNA blk)
O=C(NCc1cccnc1-n1cccn1)c1ccc(-c2ccc(F)cc2)o1	none (no result: Nrf2 block, ERG Ets-DNA blk, A549 tox-1, Nrf2 ARE act)
COC(=O)c1sccc1S(=O)(=O)Nc1ccccc1OC(F)F	none (no result: Nrf2 block, ERG Ets-DNA blk, A549 tox-1, Nrf2 ARE act)
FC(F)(F)c1cccc(-c2csc(-c3ccncc3)n2)c1	12-LOX inh inconclusive (no result: Nrf2 block, ERG Ets-DNA blk, A549 tox-1, Nrf2 ARE act)
Cc1ccccc1-c1nc(C#N)c(NCc2ccccc2Cl)o1	12-LOX inh inconclusive (no result: Nrf2 block, ERG Ets-DNA blk, A549 tox-1, Nrf2 ARE act)
O=C(/C=C/c1ccc([N+](=O)[O-])cc1)c1ccco1	none
O=C(Cc1ccccc1F)Nc1nc(-c2ccc(F)cc2)cs1	none
COc1ccc(CNC(=O)c2cc3c(C)nc4ccccc4c3o2)c(OC)c1	Nrf2 block 5.2µM (not shown: 12-LOX inh) | FLuc counter 3 inactive | A549 tox-2 inactive
CN(C)/C=C\C(=O)c1cccc([N+](=O)[O-])c1	12-LOX inh inconclusive (no result: Nrf2 block, ERG Ets-DNA blk, A549 tox-1, Nrf2 ARE act)
Cc1cc(C(=O)NC2CCCc3c2cnn3-c2cccc(C)c2C)n(C)n1 (configuration not stated)	Nrf2 block 0.21µM | FLuc counter 3 inactive | A549 tox-2 inconclusive | Nrf2 ARE inh 0.021µM
COc1cc(C2CC(=O)Nc3c(-c4ccccc4)nsc32)cc(OC)c1OC (configuration not stated)	none (no result: Nrf2 block, ERG Ets-DNA blk, A549 tox-1, Nrf2 ARE act)
CC1CC(C)C[N+](=C2C=C(N3CCCC3)CC(C)(C)C2)C1 (configuration not stated)	LDHA inh -99, Nrf2 block 5.2µM, A549 tox-1 inconclusive | FLuc counter 3 inactive | A549 tox-2 inactive
